# Compound activity: PubChem, several laboratories
# TWEAK-Fn14 inh: inhibitors of TWEAK-Fn14 signaling, primary screen, luciferase reporter cells, uHTS | TWEAK-stimulated Fn14 reporter cells, luciferase luminescence, 8 h | inhibition, % at 10 µM | actives 2% (n = 360,000) | AID 1159606, 2016; in the data active = inhibition above about 50%
# LGR2 antag: inhibitors of bursicon-induced LGR2 CRE-luciferase signal, primary screen, cell-based, HEK293, CRE-luciferase reporter, bursicon stimulation; Drosophila bursicon receptor LGR2 (rickets); actives 0.35% (n = 380,000); AID 720647, 2013; bursicon-stimulated, 4 h; inhibition, % at 9.99 µM;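 active = drop in luminescence signal, shown as inhibition above about 50% in the replicate tests, limit read from the data, passing the limit was not always enough; inconclusive = probably only some replicates passing the limit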;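 note: agonist challenge used bursicon conditioned medium at about half maximal strength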
# LMP1 NFkB inh: EBV LMP1-driven NF-kappaB luciferase reporter inhibitors, primary screen, cell-based, luminescence, single point. inhibition, % at 12.5 µM. LMP1-induced NF-kappaB luciferase reporter cells. actives 0.69% (n = 350,000); in the data active = inhibition above about 41%; inconclusive = no clear call, values can overlap the other calls;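 note: 0% = neutral control wells and 100% = reference inhibitor control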
# MITF TRPM1 inh: inhibitors of MITF-dependent TRPM1 promoter reporter, primary screen, cell-based, SK-MEL-5, single point, luciferase; SK-MEL-5 TRPM1 promoter luciferase, 24 h; inhibition, % at 12.5 µM; actives 0.83% (n = 330,000); AID 488899, 2010;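 active = mean inhibition across replicates of 60% or more, whatever share of single replicates reaches that level; inconclusive = some that reach 60%, reason not given; inactive = mean inhibition across replicates below 60%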
# TROY signal inh: inhibitors of TROY-driven NF-kB signaling, primary screen, Q293 LMP1-TROYcd cells, NF-kB luciferase, uHTS; inhibition, % at 10 µM; Q293 LMP1-TROYcd NF-kB luciferase reporter, 4 h; actives 0.98% (n = 360,000);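 active = compounds whose plate-normalised and pattern-corrected inhibition of the luciferase reporter signal at the single screening dose is 50% or more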
# MITF act: activators of MITF-driven TRPM1 promoter reporter, primary screen, cell-based, SK-MEL-5, luciferase, single point; SK-MEL-5 TRPM1-promoter luciferase, 24 h; % of positive control, neutral wells = 0; activation, % at 12.5 µM; actives 0.75% (n = 300,000);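 active = mean activation of at least 80% with every replicate also reaching 80%; inconclusive = mean reaches 80% but some replicate falls short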;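 note: 0% = neutral control wells and 100% = parthenolide positive control wells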
# * = called active by the depositor; ? = inconclusive; . = not tested or not shown. An excerpt weighted towards active compounds, which were near 3% of everything screened.
SMILES,TWEAK-Fn14 inh,LGR2 antag,LMP1 NFkB inh,MITF TRPM1 inh,TROY signal inh,MITF act
C[C@@H]1CN([C@@H](C)CO)C(=O)Cc2cc(NC(=O)CCC(F)(F)F)ccc2O[C@H]1CN(C)Cc1ccc(Cl)c(Cl)c1,.,16,.,.,.,.
O=C(C[C@@H]1C[C@@H]2c3cc(NC(=O)Nc4ccccc4)ccc3O[C@@H]2[C@@H](CO)O1)NCc1cccnc1,.,8,.,.,.,.
Cc1ccc(C2Nc3ccccc3NC3=C2C(=O)OC(C)C3)cc1 (stereo unspecified),30,-18,2,19,64*,-19
CCC(=O)Nc1cccc(C2=NOC3(C2)C[C@@H](C(N)=O)N(C(=O)C(c2ccccc2)c2ccccc2)C3)c1 (stereo partly specified),8,-5,0,4,0,0
O=C(C[C@H]1C[C@H]2c3cc(NS(=O)(=O)c4ccccc4)ccc3O[C@H]2[C@@H](CO)O1)NCC1CC1,.,-13,.,.,.,.
O=[N+]([O-])c1ccc(/C=N\N2CCN(c3ccc(Cl)cc3)CC2)cc1,-5,.,3,-15,9,19
CCNC(=O)[C@H]1[C@H](CO)[C@H]2Cn3c(ccc(-c4cccc(F)c4)c3=O)[C@@H]1N2C(=O)c1cnccn1,.,-5,.,.,.,.
O=C(c1ccccc1)N1CC2(C1)[C@H](c1ccccc1)[C@@H](CO)N2C(=O)CC1CC1,.,3,.,.,.,.
O=C(Nc1ccc(Cl)c([N+](=O)[O-])c1)c1ccc2c(c1)OCCO2,3,-63,-24,-93,-39,95*
C[C@H](NC(=O)C[C@H]1C=C[C@@H](NC(=O)Cc2ccccn2)[C@@H](CO)O1)c1ccccc1,.,0,.,.,.,.
O=C(CSc1nccc(=O)[nH]1)Nc1cccc2ccccc12,50*,-5,-3,2,-12,.
Cc1ccc(NS(=O)(=O)c2ccc(NC(=O)C(C)Sc3ccc(Cl)cc3)cc2)c(C)c1 (stereo unspecified),43,10,60*,11,50,-11
O=C1c2cccc3c([N+](=O)[O-])ccc(c23)C(=O)N1c1ccc(Cl)cn1,7,7,9,34,62*,-32
Nc1ccc(-c2nc3cc(N)ccc3s2)cc1,-8,34,6,-8,-15,12
Cc1cc(C(=O)N/N=C/c2ccc([N+](=O)[O-])o2)c(C)o1,9,1,-11,83*,22,-82
Cc1c(C(=O)N2CCc3ccccc3C2)sc2nc(-c3ccccc3)cn12,-19,.,-7,-2,-17,4
O=C(C[C@@H]1C[C@@H]2c3cc(NC(=O)CC4CC4)ccc3O[C@@H]2[C@@H](CO)O1)NCc1ccccc1F,.,-4,.,.,.,.
CCOc1cc(/C=C2\CCC/C(=C\c3cc(Cl)c(O)c(OCC)c3)C2=O)cc(Cl)c1O,77*,.,-37,72*,61*,-69
O=C(Nc1ccncc1)c1ccc(Cl)c(S(=O)(=O)N2CCc3ccccc32)c1,78*,19,13,38,46,-37
COc1ccc2cc(C(=O)N3CCN(Cc4ccc5c(c4)OCO5)CC3)[nH]c2c1,6,12,14,7,16,-3
CCOC(=O)c1nc(NCc2ccccc2F)c2ccccc2n1,5,-20,77*,-2,-9,2
Cc1cc(NC(=O)CSc2nc3c(c(=O)n2CCc2ccccc2)SC(C)C3)no1 (stereo unspecified),1,.,77*,-1,-21,1
CCOCCCNC(=O)/C(C#N)=C/c1ccc(Cl)c([N+](=O)[O-])c1,11,90*,58*,89*,-3,-89
NC(=S)n1[nH]c(-c2ccc([N+](=O)[O-])cc2)c(N=Nc2cccc([N+](=O)[O-])c2)c1=O,71*,-1,-4,15,64*,-12
CCN(CC)c1ccc(C=Nc2ccc(N(C)C)cc2)c(O)c1,58*,.,-15,-25,-5,29
SMILES,TWEAK-Fn14 inh,LGR2 antag,LMP1 NFkB inh,MITF TRPM1 inh,TROY signal inh,MITF act
CCCc1cn(CC[C@H]2CC[C@H](NC(=O)CCN3CCCCC3)[C@@H](CO)O2)nn1,.,13,.,.,.,.
COc1ccccc1-c1cc2nc(-c3ccccc3)cc(N3CCN(C(=O)c4ccco4)CC3)n2n1,98*,89*,34,.,70*,.
Cc1ccc(NC(=O)c2c3c(nc4ccccc24)CCC3)cc1,5,9,8,4,8,-8
Cc1csc(CNc2ncnc3ccc(-c4ccc5c(c4)OCO5)cc23)c1,17,13,0,19,4,-19
COc1c2c(cc3oc(=O)c4c5ccc(O)cc5oc4c13)OC(C)(C)CC2,77*,-16,-111,-55,77*,59
CCCCC(=O)NC(c1cccc([N+](=O)[O-])c1)c1ccc2cccnc2c1O (stereo unspecified),13,25,50*,57,13,.
COc1ccccc1NC(=O)CSc1ccc(-c2cccs2)nn1,53*,-8,4,0,26,-2
CC=Cc1ccc2n(c1=O)C[C@@H]1[C@@H](CO)[C@H](C(=O)NCCC)[C@H]2N1C(=O)c1ccncc1 (mixture of isomers),.,15,.,.,.,.
C[C@@H](NC(=O)C[C@H]1CC[C@@H](NC(=O)C2CCOCC2)[C@H](CO)O1)c1ccccc1,.,-5,.,.,.,.
CC(=O)NC(NC(=S)Nc1ccc(N=Nc2ccccc2)cc1)C(Cl)(Cl)Cl (stereo unspecified),63*,.,5,-3,-19,.
COc1ccc2c(c1)c(C(C)=O)c(C)n2CCc1ccc(OC)c(OC)c1,-26,4,7,4,-19,-2
CNC(=O)c1ccc(-c2cc3onc(-c4ccccc4)c3c(=O)n2C)cc1,5,-30,-4,-92,-31,96*
Cc1cc(N2CCN(C(=O)c3ccco3)CC2)n2ncc(-c3ccccc3)c2n1,-11,.,-23,-58,-26,.
O=C(C=Cc1ccccc1)c1c[nH]c2ccccc2c1=O,78*,31,-12,46,3,-47
Cc1ccccc1-c1nc(C(=O)NCC2CCCO2)cc2c1[nH]c1ccccc12 (stereo unspecified),54*,26,15,4,-3,-3
COc1ccc(CCNc2ccc(C(=O)O)cc2[N+](=O)[O-])cc1OC,9,-12,-6,-2,-14,-3
O=C(c1cnccn1)N1CC(=O)N2[C@H](CO)[C@@H](c3ccc(-c4cccc(F)c4)cc3)[C@@H]2C1,.,1,.,.,.,.
NC(=O)[C@H]1CC2(CC(c3cccc(NC(=O)COc4ccc(Cl)cc4)c3)=NO2)CN1C(=O)C(c1ccccc1)c1ccccc1 (stereo partly specified),57*,-2,11,45,33,-46
O=[N+]([O-])c1ccccc1C=NNC(=S)NN=Cc1ccccc1[N+](=O)[O-],-1,-93,-21,-12,-49,12
